Common to all, as to assay: NCI-60 one-dose screen, 48 h (100 = growth as untreated, 0 = no growth, -100 = all killed)
What all share (details): 10 µM unless noted

Assay [1] has as its system SK-MEL-2 melanoma.
Assay [2] has as its system EKVX NSCLC.
For assay [3], the system named is SN12C renal.
Assay [4] deals with UO-31 renal.
Assay [5] relates to TK-10 renal.
Assay [6] relates to ACHN renal.
The subject of assay [7] is CAKI-1 renal.
In assay [8] the test system is A498 renal.
The subject of assay [9] is CCRF-CEM leukemia.
Assay [10] relates to MOLT-4 leukemia.

Each structure is given as a SMILES string. Several values for one entry are separate records, joined by “and”; a condition that tells them apart may be missing. Identical values can stand only once. About 83,000 compounds went through this panel and 20% of them were active in at least one assay; those are over-represented in the sample as a whole.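 A percent growth of 40 corresponds to 60% growth inhibition; 0 means no net growth; -100 means all cells died. Active threshold: below 10.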 Values without a mark were called inactive. Activity calls are given as the source filed them.

For the compound `O=C1C2=C(Nc3cc([N+](=O)[O-])ccc3N2)OC1c1c2ccccc2cc2ccccc12` (stereo not drawn), the growth in assay [1] was 87.4%; in assay [2], 43.6%; in assay [3], 30.6%; in [4], 28.3%; in assay [5], 73.5%; in assay [6], 51.4%. For the same compound, the growth was 53.1% in assay [7], 104% in assay [8], 9.72% (active) in assay [9] and 8.22% (active) in assay [10].

`CCCCCCCCCCCCCCCC[N+](C)(CCO)Cc1cnc[nH]1` (stereo not drawn): the growth in assay [1] is -78.5% (active); in [2], 38.1%; in assay [3] it was -4.78% (active); in [4] it was 27.6%; in assay [5], -35.1% (active); in assay [6], 3.11% (active). Also, the growth was 40.9% in [7], -5.4% (active) in [8] and -77.2% (active) in assay [10].

Consider `C/C=C1\SC(=S)NC1=O`, for which the growth in assay [1] is 111%; in assay [2], 95.1%; in assay [3] it was 101%; in [4], 91.6%; in assay [5], 98.4%; in assay [6], 106%. The growth in assay [7] is 99.3%; in assay [8], 108%; in assay [10], 103%.

Take `Cc1cc(C(C)(CC(C)C)c2ccc(O)c(C)c2)ccc1O`: the growth was 104% in [1]; 89.5% in assay [2]; 85.6% in [3]; 84.6% in assay [4]; 141% in [5]; 83.3% in assay [6]. For the same compound, the growth is 73.3% in assay [7], 101% in [8], 92% in [9] and 80.8% in assay [10].

In the case of `O=C1c2ccccc2C(=O)c2sc(Nc3cccc(Cl)c3)nc21`, the growth in assay [1] is -16% (active); in [2] it was 7.78% (active); in assay [3], -71.3% (active); in [4], -5.49% (active); in assay [5] it was 147%; in [6], -52.8% (active). Besides, the growth in assay [7] is 70.4%; in assay [8], 79.3%; in [9], 8.52% (active); in [10], -19.6% (active).

Turning to `COc1ccccc1OC(=O)Oc1ccccc1OC`, the growth in assay [1] was 115% and 91.6%; in [2], 118% and 97%; in assay [3], 105% and 95.8%; in [4], 78.2% and 93.9%; in assay [5] it was 104% and 98%; in [6], 108% and 104%. The growth in assay [7] was 97.9%; in [8], 108% and 103%; in assay [9], 101% and 83.6%; in assay [10], 93.9% and 92%.

As for `C=CCOc1ccc(N=NC(C#N)C#N)cc1`, the growth in [1] is 87.3%; in assay [2], 92.6%; in assay [3] it was 85.7%; in [4], 41.4%; in [5] it was 62.6%; in assay [6] it was 36%. For the same compound, the growth in [7] was 25.6%; in assay [8], 76%; in assay [9] it was 13.6%; in assay [10], 19.5%.

As to `CNc1ccc2c(c1)c1ccccc1n2C`, the growth was 103% in assay [1]; 106% in assay [2]; 102% in [3]; 92.4% in assay [4]; 97.9% in assay [5]; 114% in [6]. Moreover, the growth was 98.9% in assay [7], 88.8% in assay [8], 109% in [9] and 88.1% in assay [10].

Consider `CC(=Nc1ccc(N(C)C)cc1)c1ccccc1`, for which the growth in [1] is 78.4%; in assay [2], 58.6%; in assay [3] it was 50.4%; in assay [4], 55%; in assay [5], 72.6%; in assay [6] it was 59.8%. Also, the growth in [7] was 79.8%; in [8], 70.4%; in assay [9], 52.2%; in assay [10], 66.7%.

Consider `Nc1nc(N)c2nc(CNc3ccc(C(=O)NC(CCC(=O)O)C(=O)O)cc3)cnc2n1` (stereo not drawn), for which the growth in assay [1] was 60.1% and 58.9%; in assay [2], 72.9% and 44.4%; in assay [3], 25.6% and 14.7%; in assay [4], 13.6% and 31.4%; in assay [5], 54% and 48.1%; in assay [6] it was 19.4%. Further, the growth in [7] is 25.9% and 21.9%; in [8], 45.4% and 85.7%; in [9] it was 22.6% and 29.9%; in assay [10] it was 25.8% and 31.5%.

Consider `O=C(/C=C/c1cccc(Cl)c1)c1ccccc1`, for which the growth in assay [1] was 109% and 100%; in assay [2], 93.5%; in [3], 92.3% and 81%; in assay [4], 77.7% and 70%; in assay [5] it was 84.8%; in assay [6] it was 90.7% and 81.5%. Further, the growth in assay [7] was 90.8% and 75.4%; in assay [8] it was 79.7% and 102%; in [9], 74.1% and 63.7%; in assay [10] it was 90.7% and 86.1%.

Turning to `O[C@H]1[C@H]2c3cc4c(cc3CN3CCC(=C[C@@H]1O)[C@H]23)OCO4`, the growth in [1] was 24.5%; in assay [2], 37.2%; in assay [3] it was 18.8%; in assay [4], 33%; in assay [5], 54.1%; in [6], 9.15% (active). In addition, the growth in assay [7] was 28.1%; in [8], 51.4%; in assay [9], 23.6%; in assay [10] it was 8% (active).
